In PubChem BioAssay (NCATS):
Records with an inconclusive call do not appear. Where a call stands in place of a potency, no number is given. Calls of active or inactive are those of the source. Calls come from the whole dose curve; as a rule, active = well fitted inhibition curve with a large enough effect; inconclusive = small, poorly fitted or top-dose-only effect; inactive = flat fitted curve, though single readings scatter. Peptide text beside a SMILES is read from it.

What was measured:
Test in all cases: qHTS profiling for inhibitors of Plasmodium falciparum proliferation (AID 504749); note: nearly all actives have a fitted effect of over 60% in size
Conditions in all cases: P. falciparum in erythrocytes, SYBR Green DNA, 72 h; series mostly up to 28.7 µM
[1] = tested on: Dd2
Summary of the method: (§1)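 Parasite proliferation within erythrocytes, 72 h exposure. Endpoint: SYBR Green I fluorescence after overnight lysis at room temperature. Controls: 0.29 uM artemisinin, DMSO.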

[2] = tested on: ECU
Summary of the method: as §1

[3] = tested on: FAB9
Summary of the method: as §1

[4] = tested on: GB4
Summary of the method: as §1

[5] = tested on: HB3
Summary of the method: as §1

[6] = tested on: ICS
Summary of the method: as §1

[7] = tested on: JCK
Summary of the method: as §1

[8] = tested on: N140
Summary of the method: as §1

[9] = tested on: P93_24
Summary of the method: as §1

[10] = tested on: P94_40
Summary of the method: as §1
Potency is the fitted concentration of half-maximal effect.

SMILES | Potency [1] | Potency [2] | Potency [3] | Potency [4] | Potency [5] | Potency [6] | Potency [7] | Potency [8] | Potency [9] | Potency [10]
IC(I)I | inactive | inactive | inactive | inactive | inactive | inactive | inactive | inactive | inactive | inactive
CCCC(=O)O[C@]1(C(=O)CCl)[C@H](C)C[C@@H]2[C@H]3CCC4=CC(=O)C=C[C@]4(C)[C@@]3(F)C(=O)C[C@@]21C | 3.16 µM (active) | 2.51 µM (active) | 7.94 µM (active) | 2.39 µM (active) | 2.82 µM (active) | 3.55 µM (active) | 10 µM (active) | 3.16 µM (active) | 3.98 µM (active) | 4.47 µM (active)
CCCCC/C=C\C/C=C\CCCCCCCC(=O)O | inactive | inactive | inactive | inactive | inactive | inactive | inactive | inactive | inactive | inactive
CCCCCCCCCCCC[n+]1ccc2ccccc2c1 | 0.562 µM (active) | 1.26 µM (active) | 1.58 µM (active) | 0.338 µM (active) | 2.51 µM (active) | 0.447 µM (active) | 12.6 µM (active) | 0.708 µM (active) | 0.631 µM (active) | 0.891 µM (active)
COC(=O)[C@H]1[C@H]2C[C@@H]3c4[nH]c5ccccc5c4CCN3C[C@H]2C[C@@H](OC(=O)c2cc(OC)c(OC)c(OC)c2)[C@@H]1OC | 0.0891 µM (active) | 0.316 µM (active) | 1.26 µM (active) | 0.135 µM (active) | 0.794 µM (active) | 0.1 µM (active) | 0.891 µM (active) | 0.199 µM (active) | 0.126 µM (active) | 0.316 µM (active)
CC(C)(C)C(=O)OCOC(=O)[C@@H]1N2C(=O)[C@@H](N=CN3CCCCCC3)[C@H]2SC1(C)C | inactive | inactive | inactive | inactive | inactive | inactive | inactive | inactive | inactive | inactive
CC(C)N=c1cc2n(-c3ccc(Cl)cc3)c3ccccc3nc-2cc1Nc1ccc(Cl)cc1 | inactive | inactive | inactive | inactive | inactive | 3.16 µM (active) | inactive | inactive | inactive | –
Cc1cn([C@H]2C[C@H](O)[C@@H](CO)O2)c(=O)[nH]c1=O | inactive | inactive | inactive | inactive | inactive | inactive | inactive | inactive | inactive | inactive
CC(NNC(=O)c1ccccc1)c1ccccc1 (configuration not stated) | inactive | inactive | inactive | inactive | inactive | inactive | inactive | inactive | inactive | inactive
CC(O)CO (configuration not stated) | inactive | inactive | inactive | inactive | inactive | inactive | inactive | inactive | inactive | inactive
COC(F)(F)C(Cl)Cl | inactive | inactive | inactive | inactive | inactive | inactive | inactive | inactive | inactive | inactive
C[C@H]1C[C@H]2[C@@H]3CCC4=CC(=O)C=C[C@]4(C)[C@@]3(F)[C@@H](O)C[C@]2(C)[C@@]1(O)C(=O)CO | inactive | inactive | inactive | inactive | inactive | inactive | inactive | inactive | inactive | inactive
Cc1c(C)c2c(c(C)c1O)CC[C@@](C)(CCC[C@@H](C)CCC[C@@H](C)CCCC(C)C)O2 | inactive | inactive | inactive | inactive | inactive | inactive | inactive | inactive | – | –
CC(C)=O | inactive | inactive | inactive | inactive | inactive | inactive | inactive | inactive | inactive | –
CC(=O)N[C@@H](CC(=O)O)C(=O)N[C@@H](CCC(=O)O)C(=O)O (Ac-Asp-Glu-OH) | inactive | inactive | inactive | inactive | inactive | inactive | inactive | inactive | inactive | inactive
COC(=O)CCC(=O)CN | inactive | inactive | inactive | inactive | inactive | inactive | inactive | inactive | inactive | inactive
CC[N+](C)(C)Cc1ccccc1Br | inactive | inactive | inactive | inactive | inactive | inactive | inactive | inactive | inactive | inactive
CCNC(=O)[C@@H]1CCCN1C(=O)[C@H](CCCN=C(N)N)NC(=O)[C@H](CC(C)C)NC(=O)[C@@H](Cc1c[nH]c2ccccc12)NC(=O)[C@H](Cc1ccc(O)cc1)NC(=O)[C@H](CO)NC(=O)[C@H](Cc1c[nH]c2ccccc12)NC(=O)[C@H](Cc1cnc[nH]1)NC(=O)[C@@H]1CCC(=O)N1 | 3.16 µM (active) | 1.12 µM (active) | 8.91 µM (active) | 2.39 µM (active) | 11.2 µM (active) | 2.24 µM (active) | 14.1 µM (active) | 4.47 µM (active) | 3.16 µM (active) | 7.94 µM (active)

SMILES | Potency [1] | Potency [2] | Potency [3] | Potency [4] | Potency [5] | Potency [6] | Potency [7] | Potency [8] | Potency [9] | Potency [10]
Cc1ccccc1 | inactive | inactive | inactive | inactive | inactive | inactive | inactive | inactive | inactive | inactive
O=S(=O)(O)c1ccc2c(N=Nc3ccc(S(=O)(=O)O)c4ccccc34)c(O)c(S(=O)(=O)O)cc2c1 | inactive | inactive | inactive | inactive | inactive | inactive | inactive | inactive | inactive | inactive
CCCCCCCCCCCCCCCC(=O)OCC(COC(=O)CCCCCCCCCCCCCCC)OC(=O)CCCCCCCCCCCCCCC | inactive | inactive | inactive | inactive | inactive | inactive | inactive | inactive | inactive | inactive
CC1=C(/C=C/C(C)=C/C=C/C(C)=C/C=C/C=C(C)/C=C/C=C(C)/C=C/C2=C(C)CCCC2(C)C)C(C)(C)CCC1 | inactive | inactive | inactive | inactive | inactive | inactive | inactive | inactive | inactive | inactive
CCCC(=O)Nc1ncnc2c1ncn2C1OC2COP(=O)(O)OC2C1OC(=O)CCC (configuration not stated) | inactive | inactive | inactive | inactive | inactive | inactive | inactive | inactive | inactive | inactive
C=C1C(=CC=C2CCC[C@@]3(C)[C@@H]2CC[C@H]3[C@H](C)CCCC(C)C)C[C@@H](O)C[C@@H]1O | 10 µM (active) | 10 µM (active) | inactive | inactive | 12.6 µM (active) | 12.6 µM (active) | inactive | 14.1 µM (active) | – | –
C#CCOc1ccc2c(C)cc(=O)oc2c1 | inactive | inactive | inactive | inactive | inactive | inactive | inactive | inactive | inactive | inactive
O=C1C(=O)c2ncccc2-c2cccnc21 | 1.12 µM (active) | 2 µM (active) | 7.94 µM (active) | 0.849 µM (active) | 1 µM (active) | 0.631 µM (active) | 10 µM (active) | 1.26 µM (active) | 0.891 µM (active) | 0.794 µM (active)
C[C@@H]1CCC2[C@@H](C)[C@@H](O)O[C@@H]3O[C@@]4(C)CC[C@@H]1[C@@]23OO4 (some centres not stated) | 0.001 µM (active) | 0.0009 µM (active) | 0.0009 µM (active) | 0.0019 µM (active) | 0.0028 µM (active) | 0.001 µM (active) | 10 µM (active) | 0.0016 µM (active) | 0.001 µM (active) | 0.001 µM (active)
O=S(=O)(O)O | inactive | inactive | inactive | inactive | inactive | inactive | inactive | inactive | inactive | inactive
O=C(O)c1cc(O)c2c(c1)[O][Bi][O]2 | inactive | inactive | inactive | inactive | inactive | inactive | inactive | inactive | inactive | inactive
C[C@]12CCC(=O)C=C1CC[C@@H]1[C@@H]2[C@@H](O)C[C@@]2(C)[C@H]1CC[C@]2(O)C(=O)COP(=O)(O)O | inactive | inactive | inactive | inactive | inactive | inactive | inactive | inactive | – | inactive
Nc1c(N=Nc2ccc(-c3ccc(N=Nc4cc(S(=O)(=O)O)c5ccccc5c4N)cc3)cc2)cc(S(=O)(=O)O)c2ccccc12 | inactive | inactive | inactive | inactive | inactive | inactive | – | inactive | inactive | inactive
Cc1cc(C(=O)NNCc2ccccc2)no1 | inactive | inactive | inactive | inactive | inactive | inactive | inactive | inactive | inactive | inactive
CCOC(C)=O | inactive | inactive | inactive | inactive | inactive | inactive | inactive | inactive | inactive | inactive
CC1=C(/C=C/C(C)=C/C=C/C(C)=C/C=C/C=C(C)/C=C/C=C(C)/C=C/C2=C(C)C(=O)CCC2(C)C)C(C)(C)CCC1=O | inactive | inactive | inactive | inactive | inactive | inactive | inactive | inactive | inactive | inactive
Nc1ncnc2c1ncn2[C@@H]1O[C@H](COP(=O)(O)OP(=O)(O)OP(=O)(O)O)[C@@H](O)[C@H]1O | inactive | inactive | inactive | inactive | inactive | inactive | inactive | inactive | inactive | inactive
